Results published in PubChem BioAssay (NCATS).
Records with an inconclusive call do not appear. Calls of active or inactive are those of the source. Unless noted, calls come from the whole dose curve; as a rule, active = well fitted curve in the direction sought with a large enough effect; inconclusive = small, poorly fitted or top-dose-only effect, or another doubt; inactive = no such curve, though single readings can be large; an effect the other way counts as inactive or inconclusive.

Experiments:
[1] = target: ATP-dependent 6-phosphofructokinase (Trypanosoma brucei brucei) (UniProt O15648); experiment: qHTS Assay to Find Inhibitors of T. brucei phosphofructokinase: hit validation (AID 492961);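 note: luminescence reports ADP formed as PFK phosphorylates fructose-6-phosphate with ATP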
Outline: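 ADP-Glo luminescence read-out of ADP formed by 1.25 nM PFK from 0.1 mM ATP and 0.5 mM F6P (TEA pH 8.0, 45 min, RT). Compounds titrated; activity normalized to no-enzyme and full-enzyme controls.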

[2] = target: DNA polymerase III PolC-type (Bacillus subtilis (strain 168)) (UniProt P13267); experiment: qHTS Validation Assay for the Inhibitors of DNA Replication in Gram-Positive Bacteria (AID 485295);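 note: reconstituted holoenzyme with PolC plus beta clamp SSB and primase; PicoGreen fluorescence of double-stranded DNA made on primed circular M13 template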
Outline: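 Inhibition of DNA synthesis by the reconstituted PolC holoenzyme, monitored through PicoGreen staining of dsDNA formed from ssM13Gori, dNTPs and NTPs, with compound preincubation and room-temperature reaction.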

[3] = target: Tumor susceptibility gene 101 protein (Homo sapiens) (UniProt Q99816); experiment: qHTS Validation Assay for Iinhibitors of HIV-1 Budding by Blocking the Interaction of PTAP/TSG101 (AID 485342; calls by dose curve)
Outline: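 Compound wells held the Tsg101 binding domain (10 uM) and a FITC-conjugated PTAP peptide (50 nM) in buffer at pH 7.5 containing 0.15 M NaCl and 0.01% Tween 20; polarization was recorded after 20 min, r.t.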

[4] = qHTS Validation Assay to Find Inhibitors of Chronic Active B-Cell Receptor Signaling (AID 485345; active = well fitted curve in the direction sought with a large enough effect in the main read-out, with a control signal flat, not every such curve was filed as active)
Outline: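 Read-out: ratio of filter-corrected green (IkappaBalpha fusion) to red (native) luciferase signal in doxycycline-induced TMD8 cells after 4 h at 37C. Titration spanned 46 uM–3 nM; Data were normalised to basal cells and 10 uM MG-132 wells.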

[5] = target: Thioredoxin reductase 1, cytoplasmic (Rattus norvegicus) (UniProt O89049); experiment: qHTS Assay for Substrates of Mammalian Selenoprotein Thioredoxin Reductase 1 (TrxR1) (AID 488772);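 note: NADPH fluorescence in the first read after selenite addition and not the 8 min delta; a drop in NADPH fluorescence below the no-compound background marks a TrxR1 substrate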
Outline: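 Quantitative HTS in Tris-HCl buffer at pH 7.5 with EDTA and Tween-20, using rat TrxR1, 400 uM NADPH and 400 uM selenite (final). A fall in initial NADPH fluorescence relative to background marked substrate behaviour.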

[6] = target: Thioredoxin reductase 1, cytoplasmic (Rattus norvegicus) (UniProt O89049); experiment: qHTS Assay for Inhibitors of Mammalian Selenoprotein Thioredoxin Reductase 1 (TrxR1) (AID 488773);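 note: drop in NADPH fluorescence over an 8 min run after selenite addition; nearly all actives have a fitted effect of over 40% in size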
Outline: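 Steps: enzyme (90 nM) plus NADPH (400 uM final), 5 min at ~22 deg C; compound added, 15 min; selenite (400 uM final) added; fluorescence followed for 8 min. Concentration-response curves derived from the normalized delta values.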

[7] = target: Flap endonuclease 1 (Homo sapiens) (UniProt P39748); experiment: qHTS Validation Assay for the Inhibitors of Human Flap endonuclease 1 (FEN1) (AID 488816)
Outline: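 Readings taken at 0 and 15 min after starting the reaction with 50 nM (final) substrate supplied the signal. Compounds had first sat with 10 nM FEN1 reagent for 15 min at room temperature. Values come from Hill-equation concentration-response fits.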

[8] = target: M-phase phosphoprotein 8 (Homo sapiens) (UniProt Q99549); experiment: qHTS Validation Assay for Inhibitors for MPP8 Chromodomain Interactions with Methylated Histone Tails (AID 488949);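 note: 50 nM MPP8 with 50 nM peptide preformed then compounds added for 30 min; AlphaScreen signal from MPP8 chromodomain bound to biotinylated H3K9me3 peptide; top concentration of the series differs between compounds; nearly all actives have a fitted effect of over 55% in size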
Outline: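 Chemiluminescent proximity assay: histidine-tag capture via nickel acceptor beads, biotin peptide via streptavidin donor beads. Protein and peptide each at 50 nM, pH 7.4, with 30 min incubations at room temperature for complex formation, compound exposure and bead binding.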

[9] = target: Chromobox protein homolog 1 (Homo sapiens) (UniProt P83916); experiment: qHTS Validation Assay for Inhibitors of HP1-beta Chromodomain Interactions with Methylated Histone Tails (AID 488953);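 note: loss of AlphaScreen luminescence from HP1-beta binding biotinylated H3K9me3 peptide; nearly all actives have a fitted effect of over 50% in size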
Outline: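 HP1-beta (50 nM) preformed 30 min with biotinylated H3(1-18)K9me3 peptide (50 nM) in PBS pH 7.4, 0.01% Tween-20. Compounds added for 30 min at room temperature. Complex disruption read by AlphaScreen with streptavidin donor/nickel chelate acceptor beads (10 ug/mL each).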

[10] = target: Methanococcus maripaludis chaperonin (MmCpn) (UniProt Q6LX38); experiment: High-Throughput Screening for Modulators of Cytosolic Chaperonin Activity: MmCpn Primary Screen (AID 488978)
Outline: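 HTRF readout (320 nm excitation, 590/665 nm emission) of ADP generated by 50 nM MmCpn hydrolysing 30 uM ATP during 10 min at 37C; compound preincubated 5 min RT.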

[11] = target: D(1A) dopamine receptor (Homo sapiens) (UniProt P21728); experiment: HTS Assay for Allosteric Agonists of the Human D1 Dopamine Receptor: Primary Screen for Agonists (AID 488981)
Outline: (§1)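 Calcium flux in an inducible, force-coupled HEK293 Trex D1 line (overnight at 30 C): agonist mode is the 180 s kinetic read after compound; potentiator mode is the following 180 s read after dopamine at EC20.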

[12] = target: D(1A) dopamine receptor (Homo sapiens) (UniProt P21728); experiment: HTS Assay for Allosteric Agonists of the Human D1 Dopamine Receptor: Primary Screen for Potentiators (AID 488982)
Outline: as §1

[13] = target: D(1A) dopamine receptor (Homo sapiens) (UniProt P21728); experiment: HTS Assay for Allosteric Agonists of the Human D1 Dopamine Receptor: Primary Screen for Antagonists (AID 488983);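 note: calcium flux response to an EC80 dopamine challenge measured with no-wash dye; nearly all actives have a fitted effect of over 65% in size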
Outline: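 Tetracycline-induced HEK293 T-REx D1 line, force-coupled to calcium flux, read with no-wash calcium dye. Compound added after 10 s baseline, read 180 s for agonism, then EC80 dopamine added and read a further 180 s.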

[14] = target: Beta-2 adrenergic receptor (Homo sapiens) (UniProt P07550); experiment: qHTS validation assay of beta-arrestin-biased ligands of beta2-adrenergic receptor (AID 485366)
Outline: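 Values derive from curve-fitted %Activity of a luminescent beta-arrestin recruitment reporter; compounds tested up to 46 microM on Tango cells for 18 hr at 37 degrees C, 5% CO2.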

[15] = target: ATP-dependent 6-phosphofructokinase (Trypanosoma brucei brucei) (UniProt O15648); experiment: qHTS Validation Assay to Find Inhibitors of T. brucei phosphofructokinase (AID 485368); settings: T. brucei PFK enzyme assay, qHTS 7-point titration; at 57.5 µM (top of the series)
Outline: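 Enzyme reaction in triethanolamine buffer pH 8.0 with 5 mM MgCl2, 0.01% Tween20 and 0.1% BSA; PFK 1.25 nM, F6P 0.5 mM, ATP 0.1 mM, 45 min RT. ADP quantified by ADP-Glo.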

Measured: Potency

Sequence of Flap endonuclease 1 (Homo sapiens) (P39748 whole entry, looked up): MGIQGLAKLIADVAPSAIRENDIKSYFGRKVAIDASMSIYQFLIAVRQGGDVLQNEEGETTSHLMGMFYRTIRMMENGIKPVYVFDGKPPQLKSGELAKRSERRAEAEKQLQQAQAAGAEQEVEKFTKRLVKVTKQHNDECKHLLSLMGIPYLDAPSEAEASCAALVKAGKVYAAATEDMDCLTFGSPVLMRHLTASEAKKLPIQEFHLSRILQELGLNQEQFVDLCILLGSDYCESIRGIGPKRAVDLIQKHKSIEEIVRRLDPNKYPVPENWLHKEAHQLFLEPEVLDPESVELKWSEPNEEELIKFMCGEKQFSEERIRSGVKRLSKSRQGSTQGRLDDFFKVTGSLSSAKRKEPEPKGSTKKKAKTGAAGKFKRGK
Sequence of Methanococcus maripaludis chaperonin (MmCpn) (Q6LX38 1-543): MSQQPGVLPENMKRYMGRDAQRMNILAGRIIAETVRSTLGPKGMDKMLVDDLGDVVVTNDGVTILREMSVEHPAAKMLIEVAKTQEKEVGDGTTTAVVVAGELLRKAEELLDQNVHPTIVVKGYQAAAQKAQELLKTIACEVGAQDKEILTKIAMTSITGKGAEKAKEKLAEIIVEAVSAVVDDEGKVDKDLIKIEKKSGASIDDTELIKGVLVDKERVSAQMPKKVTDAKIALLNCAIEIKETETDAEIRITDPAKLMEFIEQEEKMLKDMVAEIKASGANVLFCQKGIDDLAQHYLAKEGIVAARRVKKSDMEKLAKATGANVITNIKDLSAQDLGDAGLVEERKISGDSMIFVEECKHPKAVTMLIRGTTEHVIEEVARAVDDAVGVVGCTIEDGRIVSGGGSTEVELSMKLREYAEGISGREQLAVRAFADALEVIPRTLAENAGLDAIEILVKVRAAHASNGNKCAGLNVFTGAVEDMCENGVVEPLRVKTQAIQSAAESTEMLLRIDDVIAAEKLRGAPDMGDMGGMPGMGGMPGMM
Sequence of Tumor susceptibility gene 101 protein (Homo sapiens) (Q99816 whole entry, looked up, the tested form may be a part): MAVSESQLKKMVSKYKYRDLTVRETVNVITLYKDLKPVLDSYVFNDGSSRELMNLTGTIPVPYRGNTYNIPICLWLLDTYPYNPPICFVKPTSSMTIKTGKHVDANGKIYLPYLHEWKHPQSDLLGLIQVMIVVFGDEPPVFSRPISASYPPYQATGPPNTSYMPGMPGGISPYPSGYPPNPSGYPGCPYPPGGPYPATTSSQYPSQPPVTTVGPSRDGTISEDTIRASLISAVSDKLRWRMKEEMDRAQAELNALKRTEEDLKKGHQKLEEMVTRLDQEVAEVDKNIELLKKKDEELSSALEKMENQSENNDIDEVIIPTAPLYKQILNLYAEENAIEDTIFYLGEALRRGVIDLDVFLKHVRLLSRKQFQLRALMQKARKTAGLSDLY
Sequence of D(1A) dopamine receptor (Homo sapiens) (P21728 whole entry, looked up): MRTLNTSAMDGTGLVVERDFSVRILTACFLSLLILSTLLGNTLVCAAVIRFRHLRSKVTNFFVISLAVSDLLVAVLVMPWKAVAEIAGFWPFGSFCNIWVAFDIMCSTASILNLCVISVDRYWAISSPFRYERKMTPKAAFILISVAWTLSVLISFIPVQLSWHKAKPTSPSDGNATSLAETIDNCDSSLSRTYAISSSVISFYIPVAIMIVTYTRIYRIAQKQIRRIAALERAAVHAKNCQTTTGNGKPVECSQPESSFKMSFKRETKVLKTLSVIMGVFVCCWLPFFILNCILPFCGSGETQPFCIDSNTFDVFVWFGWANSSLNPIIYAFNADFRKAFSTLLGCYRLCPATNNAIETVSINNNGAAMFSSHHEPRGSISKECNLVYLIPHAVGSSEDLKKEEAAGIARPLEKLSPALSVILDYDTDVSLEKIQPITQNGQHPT
Sequence of DNA polymerase III PolC-type (Bacillus subtilis (strain 168)) (P13267 whole entry, looked up): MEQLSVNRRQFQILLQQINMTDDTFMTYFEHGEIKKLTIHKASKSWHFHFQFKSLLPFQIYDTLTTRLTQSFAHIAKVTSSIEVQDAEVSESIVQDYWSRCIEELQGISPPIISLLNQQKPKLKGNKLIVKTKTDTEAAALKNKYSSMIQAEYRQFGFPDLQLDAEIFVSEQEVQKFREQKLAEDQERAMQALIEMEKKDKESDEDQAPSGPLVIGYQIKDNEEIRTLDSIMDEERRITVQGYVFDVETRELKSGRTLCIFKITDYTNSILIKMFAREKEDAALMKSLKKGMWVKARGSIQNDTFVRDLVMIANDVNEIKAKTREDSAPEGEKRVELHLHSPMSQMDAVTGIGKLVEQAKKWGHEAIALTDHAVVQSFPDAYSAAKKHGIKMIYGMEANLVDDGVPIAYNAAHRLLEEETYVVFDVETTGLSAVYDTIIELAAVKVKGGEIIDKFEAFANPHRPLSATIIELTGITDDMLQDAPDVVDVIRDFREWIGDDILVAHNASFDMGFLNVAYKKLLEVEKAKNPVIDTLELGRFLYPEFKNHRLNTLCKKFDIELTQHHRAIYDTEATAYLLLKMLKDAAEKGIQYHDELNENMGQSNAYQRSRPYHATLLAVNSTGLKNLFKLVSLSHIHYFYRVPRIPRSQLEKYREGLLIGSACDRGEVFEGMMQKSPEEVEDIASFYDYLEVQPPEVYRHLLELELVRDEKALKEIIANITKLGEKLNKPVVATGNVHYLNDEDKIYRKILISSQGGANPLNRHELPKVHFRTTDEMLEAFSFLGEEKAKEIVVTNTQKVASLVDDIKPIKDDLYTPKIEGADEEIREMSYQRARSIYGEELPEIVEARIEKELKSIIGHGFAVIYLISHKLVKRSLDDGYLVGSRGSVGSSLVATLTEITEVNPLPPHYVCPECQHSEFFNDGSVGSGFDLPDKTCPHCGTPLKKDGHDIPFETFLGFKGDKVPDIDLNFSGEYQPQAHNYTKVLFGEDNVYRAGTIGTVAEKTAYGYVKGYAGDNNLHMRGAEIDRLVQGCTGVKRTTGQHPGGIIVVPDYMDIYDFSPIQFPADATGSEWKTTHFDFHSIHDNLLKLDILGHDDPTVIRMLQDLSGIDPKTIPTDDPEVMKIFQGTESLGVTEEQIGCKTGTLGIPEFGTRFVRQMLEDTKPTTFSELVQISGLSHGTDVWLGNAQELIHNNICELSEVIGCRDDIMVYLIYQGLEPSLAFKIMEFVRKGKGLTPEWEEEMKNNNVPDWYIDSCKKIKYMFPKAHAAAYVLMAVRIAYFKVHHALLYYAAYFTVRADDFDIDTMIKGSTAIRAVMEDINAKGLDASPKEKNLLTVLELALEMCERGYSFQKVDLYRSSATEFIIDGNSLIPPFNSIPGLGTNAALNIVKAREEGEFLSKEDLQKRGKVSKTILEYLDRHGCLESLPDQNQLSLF
Sequence of ATP-dependent 6-phosphofructokinase (Trypanosoma brucei brucei) (O15648 whole entry, looked up): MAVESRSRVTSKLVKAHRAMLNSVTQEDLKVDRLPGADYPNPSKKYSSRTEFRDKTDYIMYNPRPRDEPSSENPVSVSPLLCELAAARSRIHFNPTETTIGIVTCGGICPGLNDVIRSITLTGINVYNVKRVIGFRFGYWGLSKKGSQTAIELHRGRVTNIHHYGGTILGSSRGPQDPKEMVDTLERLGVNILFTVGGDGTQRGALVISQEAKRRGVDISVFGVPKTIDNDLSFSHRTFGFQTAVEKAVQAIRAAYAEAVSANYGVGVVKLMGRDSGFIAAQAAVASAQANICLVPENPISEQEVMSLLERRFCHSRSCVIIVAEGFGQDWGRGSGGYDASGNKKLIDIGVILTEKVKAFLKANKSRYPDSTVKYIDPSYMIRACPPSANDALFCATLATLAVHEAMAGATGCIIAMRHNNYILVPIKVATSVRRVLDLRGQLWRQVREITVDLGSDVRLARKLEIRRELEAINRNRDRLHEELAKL
Sequence of M-phase phosphoprotein 8 (Homo sapiens) (Q99549 whole entry, looked up): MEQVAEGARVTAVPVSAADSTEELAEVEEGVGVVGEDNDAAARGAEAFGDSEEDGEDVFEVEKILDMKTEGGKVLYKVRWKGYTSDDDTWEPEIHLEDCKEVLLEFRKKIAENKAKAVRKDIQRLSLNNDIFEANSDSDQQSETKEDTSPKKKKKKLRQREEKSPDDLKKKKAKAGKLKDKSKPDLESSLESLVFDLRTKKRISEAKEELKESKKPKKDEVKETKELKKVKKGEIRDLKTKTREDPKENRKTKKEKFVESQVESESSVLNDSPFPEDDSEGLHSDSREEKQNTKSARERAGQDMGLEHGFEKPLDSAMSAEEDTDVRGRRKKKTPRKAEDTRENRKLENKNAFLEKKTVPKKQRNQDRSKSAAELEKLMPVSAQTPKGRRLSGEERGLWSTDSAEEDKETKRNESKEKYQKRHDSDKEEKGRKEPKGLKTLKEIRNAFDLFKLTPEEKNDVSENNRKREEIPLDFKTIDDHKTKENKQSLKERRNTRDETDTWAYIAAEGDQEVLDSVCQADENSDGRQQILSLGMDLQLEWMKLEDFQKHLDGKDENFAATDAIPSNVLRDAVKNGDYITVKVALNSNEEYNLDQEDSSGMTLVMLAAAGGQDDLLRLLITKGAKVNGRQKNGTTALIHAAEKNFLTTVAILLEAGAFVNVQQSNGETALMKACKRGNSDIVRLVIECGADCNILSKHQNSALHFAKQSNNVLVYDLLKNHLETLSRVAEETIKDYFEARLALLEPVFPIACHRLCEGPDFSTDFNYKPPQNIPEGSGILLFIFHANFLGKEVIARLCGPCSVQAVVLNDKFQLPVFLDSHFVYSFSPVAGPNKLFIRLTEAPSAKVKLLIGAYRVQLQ
Sequence of Chromobox protein homolog 1 (Homo sapiens) (P83916 whole entry, looked up): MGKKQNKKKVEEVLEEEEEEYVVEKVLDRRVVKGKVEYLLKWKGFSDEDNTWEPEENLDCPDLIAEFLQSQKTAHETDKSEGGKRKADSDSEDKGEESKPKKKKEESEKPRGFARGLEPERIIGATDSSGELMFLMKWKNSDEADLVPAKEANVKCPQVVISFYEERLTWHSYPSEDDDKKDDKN

CCCCCCCCCCCCOCCOCCOCCOCCOCCOCCOCCOCCOCCO
inactive: [1]

CCN(CC)CCNC(=O)COc1ccc(OC)cc1
inactive: [1]

CC(C)(C)NC[C@H](O)COc1nsnc1N1CCOCC1
inactive: [2] | [3] | [4] | [5] | [6] | [7] | [8] | [9] | [10] | [11] | [12] | [13]

CN1CCN(C2=Nc3ccccc3Sc3ccc(Cl)cc32)CC1
inactive: [1]

CC(=O)N[C@@H](CCC(=O)O)C(=O)O
inactive: [1]

Cc1c[nH]c2ccccc12
inactive: [1]

Cc1ncc(CO)c(C=O)c1O
inactive: [1]

Cc1ccccc1OCC(O)CO (stereo unspecified)
inactive: [1]

NS(=O)(=O)c1cc(C(=O)O)cc(N2CCCC2)c1Oc1ccccc1
inactive: [1]

CCOc1cc(OCC)c(C(=O)CCC(=O)O)cc1OCC
inactive: [1]

NC(=O)C1(N2CCCCC2)CCN(CCCC(=O)c2ccc(F)cc2)CC1
inactive: [1]

CCOC(=O)[C@H](CCc1ccccc1)N[C@@H](C)C(=O)N1[C@H](C(=O)O)C[C@H]2CCCC[C@@H]21
inactive: [2] | [3] | [4] | [14] | [15] | [5] | [6] | [7] | [8] | [9] | [10] | [11] | [12] | [13] | [1]

CN=C(N)NCCC[C@H](N)C(=O)O
inactive: [2] | [3] | [4] | [14] | [15] | [5] | [6] | [7] | [8] | [9] | [10] | [11] | [12] | [13]
